About 83,000 compounds went through this panel and 20% of them were active in at least one assay; those are over-represented in the sample as a whole.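 Plates (96-well) were seeded with cells, treated with compound at one concentration, and incubated for 48 hours before percent growth was determined.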 Unmarked numbers belong to inactive results. Active and inactive are the calls of the source.

This assay concerns SNB-19 CNS. Kind of assay: NCI-60 one-dose screen, 48 h (100 = growth as untreated, 0 = no growth, -100 = all killed). As to conditions: 10 µM unless noted. The protocol: Growth inhibition of the SNB-19 human tumor cell line is measured as a screen for anti-cancer activity. Cells are grown in 96 well plates and exposed to the test compound for 48 hours. Compounds are tested at a single concentration, which is 10^-5 M for most compounds. The reported endpoint is percent growth (GI% or GIPRCNT), where numbers from 0 - 100% represent growth inhibition, and numbers from -100% - 0 represent cell death. For example, a value of 40 represents 60% growth inhibition. A value of 0 means no net growth occurred over the course of the experiment. A value of -40 indicates 40% of cells at the beginning of the experiment died by the end of the experiment. A value of -100 means all cells are dead at the end of the experiment.
NCI-60 Human Tumor Cell Lines Screen was performed using the standard one-dose NCI protocol, which is described in more detail at https://dtp.cancer.gov/discovery_development/nci-60/default.htm.
Compounds with GIPRCNT values below 10 were considered active. Activity score was based on GIPRCNT using the following formula: […]
Score is 0 for GIPRCNT values of 100 or above, 50 for GIPRCNT values of 0, and 100 for GIPRCNT values of -100.
As for `Cc1ccccc1Cn1cnc2ccc(-c3cc(NC(=O)c4ccc(NC5CCN(C)CC5)cc4)n[nH]3)cc21`, the growth is 95%. With `O=S(=O)(Nc1ccccc1)c1ccc(C2CC3(Cl)C(Cl)=C(Cl)C2(Cl)C3(Cl)Cl)cc1` (stereo not given) the figure was 77.6%; with `CN1CCN(Cc2ccc3c(NNC(=O)c4ccccc4)nc4cc(F)ccc4n23)CC1`, 27.4%. Turning to `CN[C@]12CC3(C=CC(=O)C=C3)O[C@@]1(Cc1ccc(OC)cc1)N(C)C(=O)N2`, the growth is 64.4%. `OB(O)c1cccc(-c2nc3ccc4[nH]ncc4c3c3c2CCCC3)c1`: the growth was 78.4%.

With `Fc1cc2c(cc1Cl)N(c1ncnc3ccc(-c4cnc5[nH]ncc5c4)cc13)CC2`, the growth was 69.4%. The result for `CCN(CC)C(=S)SC(SC(=S)N(CC)CC)C(=O)c1nnn(-c2ccc([N+](=O)[O-])cc2)c1C` reads 90.8%; that for `c1ccc(CNc2c3ccccc3nc3ccccc23)cc1`, 39.4%; that for `N#Cc1cccc(-c2c(-c3ccc4ccccc4c3)oc3ccccc3c2=O)c1`, 53.7%.

Consider `O=C(Cn1cc(CN2C(=O)c3ccccc3S2(=O)=O)nn1)Nc1nc2ccccc2s1`, for which the growth is 98.1%. Take `CC[C@@H](C(=O)[C@@H](C)[C@@H](O)[C@H](C)[C@@H]1O[C@@H]([C@@H](CC)C(=O)NCCc2ccc(F)cc2)CC[C@@H]1C)C1O[C@]2(C=CC(=O)[C@]3(CC[C@@](C)([C@H]4CC[C@](O)(CC)[C@H](C)O4)O3)O2)[C@H](C)C[C@@H]1C` (stereo not given in full): the growth was 26.2%. The result for `CCc1n(Cc2ccc3ccccc3c2)cc[n+]1Cc1ccc2ccccc2c1` reads 5.41% (active). The result for `CCCc1cc(NC)nc(S(=O)(=O)CC)n1` reads 102%; that for `COc1cc(/C=C/C(=O)c2cccc(Nc3nc(Nc4ccccc4)nc(Nc4ccccc4)n3)c2)cc(OC)c1OC`, 93.9%. As for `CC(C)=CCC[C@](C)(O)[C@H]1CC[C@]2(C)[C@@H]1CC[C@@H]1[C@@]3(C)Cc4nccnc4C(C)(C)[C@@H]3CC[C@]12C`, the growth is 94%. With `CC(C)(C)[Si](C)(C)O[C@H]1C(=O)C=CN2CC=C[C@@H]12` the figure was 89.1% [100 µM]; with `COC(=O)CNC(=O)[C@H](Cc1ccccc1)NCc1ccncc1`, 97.7%. Turning to `CN(C)CCNc1nc2c3cc(Cl)ccc3nn2c2ccccc12`, the growth is 41.8%. With `CCO/C=N/C1=C(C#N)C(c2ccc(OC)cc2)c2sc3c(F)cccc3c2O1` (stereo not given) the figure was 24%; with `Cc1ccc(-c2csc(NC(=O)CN3CCN(c4cc5c(cc4F)c(=O)c(C(=O)O)cn5C4CC4)CC3)n2)cc1`, 27.7%. `COc1ccc(C2c3sc4c(F)cccc4c3Oc3nc[nH]c(=O)c32)cc1` (stereo not given): the growth was 79%.

For `O=C1/C(=C/c2ccc(Cl)c(Cl)c2)CN(C(=O)C(Cl)Cl)C/C1=C\c1ccc(Cl)c(Cl)c1`, the growth was -93.7% (active). As to `CNC(=O)c1cc(Oc2ccc3c(c2)sc2nc(-c4cc(OC)c(OC)c(OC)c4)cn23)ccn1`, the growth was 82.2%. In the case of `CCCCCCCCCCCCCCCCCCOc1ccccc1CC(=O)OCC[N+]1(C)CCCC1`, the growth was 31.1%.

In the case of `O=[N+]([O-])/C(=C/C=C/c1ccccc1)c1ccccc1`, the growth is 85.9%. The result for `COc1ccc(/C=C2\COc3ccc(O)cc3C2=O)c(OC)c1OC` reads 80.6%; that for `CC12CCC3c4ccccc4CCC3(CO1)C2` (stereo not given), 114%; that for `NC(=O)c1c(NC(=O)c2ccccc2)sc2c1CCC(=O)C2`, 18.6%. The result for `COCCn1cc(-c2nc(-c3cc4cccnc4n3CCOC)cs2)c2cc(OC)ccc21` reads 91.1%; that for `C=CCn1c(SCC(=O)Nc2ccc(C(=O)/C=C/c3cc4cc(OC)ccc4nc3Cl)cc2)nnc1-c1ccc(Br)cc1`, 78.4%; that for `N#C/C(=C\c1ccc2ccccc2c1)c1cc2ccccc2[nH]1`, 43.8%. The result for `Cc1cc(N)c2cc(NC(=O)/C=C\c3ccccc3Cl)ccc2n1` reads -86.3% (active); that for `Cc1ccc(Cc2cnc(NC(=O)c3cc(Br)cs3)s2)cc1`, 54%; that for `S=C(Nc1ccc(-c2nc(N3CCOCC3)c3cccn3n2)cc1)Nc1cccnc1`, 32.2%. In the case of `O=[N+]([O-])c1ccc(N/N=C(/C(=N/Nc2ccc([N+](=O)[O-])cc2)c2ccccc2)c2ccccc2)cc1`, the growth is 93.3%.

As to `CNC(=O)c1c(NC(=O)c2ccc(C(F)(F)F)cc2)sc2c1CCC(=O)C2`, the growth was 2.58% (active). The result for `CCc1nc2c(=O)[nH]cnc2o1` reads 112%; that for `CCOc1ccc(NC(=O)CSc2oc(-c3ccccc3)nc2S(=O)(=O)c2ccc(F)cc2)cc1`, 88%. The result for `CCNC(=O)c1[nH]cc(-c2ccccc2)c1-c1cc(OC)c2c(c1OC)OCO2` reads 98.6%; that for `Cc1ccc(S(=O)(=O)N2CCCC2CO)cc1` (stereo not given), 98.9%.

Values taken from PubChem BioAssay (NCI).
